Measurements from PubChem BioAssay AID624255 (Broad Institute, 2012).
“And” between values parts separate entries of the source, which are not always exact repeats. Equal entries are not always repeated. Hit rate of the full screen: of about 77,000 compounds, about 4,600 (6%) were called active. Not shown: some 1% with an inconclusive outcome. Shown is part of a subset that was picked to be rich in actives. Values without a mark were called inactive.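 The calls were made as follows: active = mean inhibition above about 93%, with at least 55% of replicates each passing it (limit read from the data, passing the limit was not always enough); inconclusive = only one of those two conditions holds; inactive = neither condition holds.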

Assay: T. cruzi intracellular proliferation inhibitors, primary screen, cell-based, beta-gal Tulahuen parasites, NIH3T3 host, luminescence (AID 624255)
Conditions: T. cruzi beta-gal in NIH3T3, GalScreen luminescence, 90 h; at 8.34 µM; active compounds read high

With `Cn1cnc(S(=O)(=O)N2CC[C@@H]3[C@H]2c2cc(C#Cc4cccc(F)c4)ccc2N[C@@H]3CO)c1` as the molecule, how does the inhibition read?
Its inhibition is -22.2%.

Which inhibition does the source give for `O=C([C@H]1[C@H](CO)[C@H]2Cn3c(ccc(C4=CCCCC4)c3=O)[C@@H]1N2)N1CCCCC1` here?
Its inhibition is 60.4%.

For `C[C@@H]1CN([C@H](C)CO)S(=O)(=O)c2ccc(C#CC3CCCC3)cc2O[C@@H]1CN(C)C(=O)Cc1ccncc1`, which inhibition is on record?
The inhibition was 117% (active).

For `CO[C@H]1CN(C)C(=O)c2cc(NC(=O)Nc3c(C)noc3C)ccc2OC[C@@H](C)N(CCC(F)(F)F)C[C@H]1C`, which inhibition is on record?
Its inhibition is 6.32%.

For `N#C[C@@H]1[C@@H](c2ccccc2)[C@@H](CO)N1C(=O)Cc1ccccc1`, which inhibition is on record?
Its inhibition is 105% (active).

With `C[C@H](CO)N1C[C@H](C)[C@@H](CN(C)S(=O)(=O)c2cccc(F)c2)Oc2ncc(-c3cccc(F)c3)cc2C1=O` as the molecule, how does the inhibition read?
Its inhibition is 49.3%.

Which inhibition does the source give for `CCCN1C[C@H](C)[C@@H](OC)CN(C)C(=O)c2cc(NS(=O)(=O)CC)ccc2OC[C@H]1C` here?
Its inhibition is -88%.

Which inhibition does the source give for `CCCN1[C@H](C(=O)NCC)[C@@H](CO)[C@@H]2Cn3c(ccc(C4=CCCC4)c3=O)[C@@H]21` here?
The inhibition was 32%.

With `CCCC(=O)Nc1ccc2c(c1)C(=O)N(C)C[C@@H](OC)[C@@H](C)CN(Cc1cncnc1)[C@@H](C)CO2` as the molecule, how does the inhibition read?
Its inhibition is -11%.

For `O=C(C[C@H]1CC[C@H]2[C@@H](COC[C@H](O)CN2C(=O)c2ccccn2)O1)N1CCN(c2ccccc2)CC1`, which inhibition is on record?
Its inhibition is -3.75%.

With `CCCC#Cc1ccc([C@@H]2[C@@H](C#N)N(C(=O)C3CCCC3)[C@@H]2CO)cc1` as the molecule, how does the inhibition read?
The inhibition was 102% (active).

With `C[C@@H](O)C#Cc1ccc([C@@H]2[C@H](CO)N3CCCCN(S(=O)(=O)c4ccccc4)C[C@@H]23)cc1` as the molecule, how does the inhibition read?
The inhibition was 107% (active).

For `CCC(=O)N1[C@@H]2c3ccc(-c4cccnc4)c(=O)n3C[C@H]1[C@H](CO)[C@H]2C(=O)N1CCc2ccccc2C1`, which inhibition is on record?
The inhibition was 29.4%.

Which inhibition does the source give for `CCC(=O)N(C)C[C@@H]1Oc2ncc(C#Cc3ccccc3)cc2C(=O)N([C@@H](C)CO)C[C@H]1C` here?
Its inhibition is 87.1%.

Which inhibition does the source give for `C[C@@H]1CN([C@H](C)CO)C(=O)c2cc(NC(=O)Nc3ccccc3)ccc2O[C@@H](C)CCCCO[C@H]1CN(C)Cc1ccc(C(F)(F)F)cc1` here?
The inhibition was 73.3%.

Which inhibition does the source give for `COc1cccc(C#Cc2cnc3c(c2)C(=O)N([C@@H](C)CO)C[C@H](C)[C@@H](CN(C)C(=O)C2CCC2)O3)c1` here?
The inhibition was 84.3%.

For `C[C@H]1CCCCO[C@H](CN(C)CC2CCCCC2)[C@@H](C)CN([C@@H](C)CO)C(=O)c2cc(NS(=O)(=O)c3ccc(Cl)cc3)ccc2O1`, which inhibition is on record?
The inhibition was 88%.

With `Cc1ccc(S(=O)(=O)N[C@@H]2CC[C@H](CCNC(=O)C3CCOCC3)O[C@@H]2CO)cc1` as the molecule, how does the inhibition read?
Its inhibition is 2.56%.

Which inhibition does the source give for `CNC[C@@H]1Oc2cc(C#CC3CCCC3)ccc2S(=O)(=O)N([C@@H](C)CO)C[C@@H]1C` here?
Its inhibition is 61%.

For `COc1ccc(CN(C)C[C@H]2OCCCC[C@@H](C)Oc3ccc(NS(C)(=O)=O)cc3C(=O)N([C@@H](C)CO)C[C@H]2C)cc1`, which inhibition is on record?
Its inhibition is 89.5%.

With `CC(=O)N1[C@H](CN(CC2CCC2)C(=O)CN(C)C)[C@@H](c2ccccc2)[C@@H]1CO` as the molecule, how does the inhibition read?
Its inhibition is 54.9%.

With `COc1cccc(NC(=O)N(C)C[C@H]2OCc3ccccc3-c3ccccc3C(=O)N([C@H](C)CO)C[C@@H]2C)c1` as the molecule, how does the inhibition read?
The inhibition was -8.4%.

Which inhibition does the source give for `COc1ccccc1-c1ccc2c(c1)O[C@H](CN(C)S(=O)(=O)c1ccc(C)cc1)[C@@H](C)CN([C@H](C)CO)S2(=O)=O` here?
The inhibition was 124% (active).

Which inhibition does the source give for `N#Cc1cccc(-c2ccc([C@H]3[C@@H](CO)N4CCCCN(C(=O)Nc5ccccc5)C[C@H]34)cc2)c1` here?
Its inhibition is 75.3%.

For `CO[C@H]1CN(C)C(=O)c2ccc(NC(=O)C3CC3)cc2OC[C@@H](C)N(C(=O)CN2CCOCC2)C[C@H]1C`, which inhibition is on record?
The inhibition was -43.7%.

Which inhibition does the source give for `CCCN(C)C[C@@H]1Oc2cc(C#Cc3ccc(F)cc3)ccc2S(=O)(=O)N([C@H](C)CO)C[C@H]1C` here?
Its inhibition is 100% (active).

Which inhibition does the source give for `O=C(C[C@@H]1CC[C@@H]2[C@H](COC[C@@H](O)CN2S(=O)(=O)c2ccccc2)O1)NCC1CCCCC1` here?
Its inhibition is 34.1%.

With `C[C@@H]1CN([C@H](C)CO)C(=O)c2cc(-c3cccc(C#N)c3)cnc2O[C@H]1CN(C)C(=O)C1CCC1` as the molecule, how does the inhibition read?
Its inhibition is -99.6%.

For `CO[C@@H]1CN(C)C(=O)c2cc(NC(=O)C3CC3)ccc2OC[C@@H](C)N(C(=O)NC(C)C)C[C@@H]1C`, which inhibition is on record?
Its inhibition is 72%.

Which inhibition does the source give for `C[C@H]1CCCCO[C@H](CN(C)Cc2ccccc2)[C@@H](C)CN([C@@H](C)CO)C(=O)c2cc(NC(=O)c3ccccc3)ccc2O1` here?
The inhibition was 102% (active).

For `O=C(NC1CCC1)[C@H]1[C@H](CO)[C@H]2Cn3c(ccc(C4=CCCCC4)c3=O)[C@@H]1N2CC1CC1`, which inhibition is on record?
The inhibition was -4.56%.

Which inhibition does the source give for `OC[C@H]1[C@H](c2ccc(-c3cccc(F)c3)cc2)[C@@H]2CN(Cc3cncnc3)CCCCN12` here?
The inhibition was 107% (active).

With `O=C(C[C@@H]1CC[C@@H]2[C@H](COC[C@@H](O)CN2Cc2ccccc2)O1)NCCc1ccccc1` as the molecule, how does the inhibition read?
The inhibition was 13.4%.

For `Cc1cccc(-c2ccc([C@H]3[C@H](CO)N4CCCCN(S(=O)(=O)c5cn(C)cn5)C[C@@H]34)cc2)c1`, which inhibition is on record?
The inhibition was 41.5%.

For `C[C@H]1CN([C@@H](C)CO)S(=O)(=O)c2ccc(C#Cc3ccncc3)cc2O[C@@H]1CN(C)C(=O)Nc1ccc2c(c1)OCO2`, which inhibition is on record?
The inhibition was 86.1%.

For `O=C(NCC1CC1)[C@@H]1[C@@H](CO)[C@@H]2Cn3c(ccc(-c4ccncc4)c3=O)[C@H]1N2Cc1nccs1`, which inhibition is on record?
The inhibition was 32.5%.

Which inhibition does the source give for `O=C(NC[C@@H]1[C@@H](c2ccccc2)[C@@H](CO)N1Cc1ccccn1)C1CCC1` here?
Its inhibition is 31.9%.

Which inhibition does the source give for `CNC[C@H]1OCCCC[C@H](C)Oc2ccc(NC(=O)Nc3c(C)noc3C)cc2C(=O)N([C@H](C)CO)C[C@H]1C` here?
Its inhibition is 104% (active).

Which inhibition does the source give for `COc1ccccc1-c1ccc2c(c1)O[C@@H](CN(C)C)[C@H](C)CN([C@H](C)CO)S2(=O)=O` here?
The inhibition was 102% (active).

For `C/C=C/c1cnc2c(c1)C(=O)N([C@@H](C)CO)C[C@@H](C)[C@H](CN(C)Cc1ccccc1)O2`, which inhibition is on record?
The inhibition was -55.6%.

For `COc1cccc(-c2ccc3n(c2=O)C[C@@H]2[C@@H](CO)[C@H](C(=O)N4CCCCC4)N[C@H]32)c1`, which inhibition is on record?
Its inhibition is 13.4%.

For `C[C@@H]1CN([C@@H](C)CO)C(=O)Cc2cc(NS(=O)(=O)c3ccc(Cl)cc3)ccc2O[C@H]1CN(C)Cc1ccc(C(F)(F)F)cc1`, which inhibition is on record?
Its inhibition is -1.87%.

For `CCCNC(=O)C[C@@H]1CC[C@@H]2[C@H](COC[C@H](O)CN2C(=O)c2cc(Cl)cc(Cl)c2)O1`, which inhibition is on record?
Its inhibition is 3.7%.

Which inhibition does the source give for `CC(C)C#Cc1ccc2c(c1)O[C@@H](CN(C)Cc1ccncc1)[C@@H](C)CN([C@@H](C)CO)S2(=O)=O` here?
The inhibition was 122% (active).

Which inhibition does the source give for `COc1ccc(-c2ccc3c(c2)[C@H]2[C@H](CCN2S(=O)(=O)c2ccccc2F)[C@H](CO)N3)cc1` here?
Its inhibition is 14.9%.

With `C[C@H](CO)N1C[C@H](C)[C@@H](CN(C)S(=O)(=O)c2ccccc2)Oc2ncc(-c3ccncc3)cc2C1=O` as the molecule, how does the inhibition read?
Its inhibition is 2.86%.

Which inhibition does the source give for `COCC(=O)Nc1ccc2c(c1)C(=O)N(C)C[C@@H](OC)[C@@H](C)CN(CC1CCCCC1)[C@@H](C)CO2` here?
The inhibition was 5.52%.

With `COc1ccc(S(=O)(=O)N(C)C[C@H]2Oc3c(NC(=O)Nc4cccc5ccccc45)cccc3C(=O)N([C@@H](C)CO)C[C@H]2C)cc1` as the molecule, how does the inhibition read?
Its inhibition is 128% (active).

With `C[C@H]1CN([C@@H](C)CO)C(=O)c2cc(C#CC3CCCCC3)cnc2O[C@H]1CN(C)S(=O)(=O)c1ccccc1` as the molecule, how does the inhibition read?
Its inhibition is 104% (active).

Which inhibition does the source give for `C[C@@H]1CN([C@@H](C)CO)S(=O)(=O)c2ccc(C3=CCCCC3)cc2O[C@@H]1CN(C)C(=O)CN(C)C` here?
Its inhibition is 84.4%.

Which inhibition does the source give for `C[C@H]1CN([C@@H](C)CO)C(=O)CCCn2cc(nn2)CO[C@@H]1CN(C)S(=O)(=O)c1ccc(-c2ccccc2)cc1` here?
Its inhibition is 3.26% and 11.9%.

With `CCCNC(=O)C[C@@H]1CC[C@@H]2[C@H](COc3ccc(NC(=O)c4cc(F)cc(F)c4)cc3C(=O)N2C)O1` as the molecule, how does the inhibition read?
Its inhibition is -19.9%.

For `CO[C@H]1CN(C)C(=O)c2cc(NS(C)(=O)=O)ccc2OC[C@@H](C)N(C)C[C@@H]1C`, which inhibition is on record?
The inhibition was 13.7%.

With `C[C@@H]1CCCCO[C@H](CN(C)CC2CC2)[C@@H](C)CN([C@H](C)CO)C(=O)c2cc(NC(=O)Nc3ccc(F)cc3)ccc2O1` as the molecule, how does the inhibition read?
Its inhibition is 18.3%.

Which inhibition does the source give for `CC(C)c1cn(CC[C@@H]2CC[C@@H](NC(=O)C3CC3)[C@H](CO)O2)nn1` here?
Its inhibition is 10.2%.

For `C/C=C/c1ccc([C@@H]2[C@@H](CO)N(C(C)=O)[C@H]2CN(C)C(=O)CN(C)C)cc1`, which inhibition is on record?
Its inhibition is -6.45%.

With `Cc1noc(C)c1NC(=O)Nc1ccc2c(c1)C(=O)N([C@@H](C)CO)C[C@@H](C)[C@H](CN(C)C(=O)Nc1ccc(C(F)(F)F)cc1)OCCCC[C@@H](C)O2` as the molecule, how does the inhibition read?
The inhibition was 27.1%.

For `CCCN(C)C[C@@H]1Oc2cc(C#CC3CCCCC3)ccc2S(=O)(=O)N([C@@H](C)CO)C[C@@H]1C`, which inhibition is on record?
Its inhibition is 42.1%.

Which inhibition does the source give for `COc1cccc(-c2ccc3c(c2)[C@@H]2[C@@H](CCN2C(=O)CN2CCOCC2)[C@H](CO)N3)c1` here?
The inhibition was 88.3%.

Which inhibition does the source give for `COc1ccc(NC(=O)N(C)C[C@H]2OCCCC[C@@H](C)Oc3ccc(NC(=O)Nc4ccc5c(c4)OCO5)cc3C(=O)N([C@H](C)CO)C[C@@H]2C)cc1` here?
The inhibition was 9.34%.

For `O=C(N[C@H]1C=C[C@@H](CC(=O)N2CCN(c3ccccc3)CC2)O[C@@H]1CO)c1ccncc1`, which inhibition is on record?
Its inhibition is -7%.

For `CCNC(=O)C[C@H]1CC[C@@H]2[C@H](COC[C@H](O)CN2S(=O)(=O)c2ccc(Oc3ccccc3)cc2)O1`, which inhibition is on record?
Its inhibition is 2.89%.
